Screens as filed in PubChem BioAssay.
USP8 block: inhibitors of human USP8 deubiquitinase; P40818; purified USP8, Ub-rhodamine cleavage fluorescence, 30 min; inhibition, % at 20 µM; 47,000 tested, 4.2% active
Target sequence (P40818 whole entry, looked up): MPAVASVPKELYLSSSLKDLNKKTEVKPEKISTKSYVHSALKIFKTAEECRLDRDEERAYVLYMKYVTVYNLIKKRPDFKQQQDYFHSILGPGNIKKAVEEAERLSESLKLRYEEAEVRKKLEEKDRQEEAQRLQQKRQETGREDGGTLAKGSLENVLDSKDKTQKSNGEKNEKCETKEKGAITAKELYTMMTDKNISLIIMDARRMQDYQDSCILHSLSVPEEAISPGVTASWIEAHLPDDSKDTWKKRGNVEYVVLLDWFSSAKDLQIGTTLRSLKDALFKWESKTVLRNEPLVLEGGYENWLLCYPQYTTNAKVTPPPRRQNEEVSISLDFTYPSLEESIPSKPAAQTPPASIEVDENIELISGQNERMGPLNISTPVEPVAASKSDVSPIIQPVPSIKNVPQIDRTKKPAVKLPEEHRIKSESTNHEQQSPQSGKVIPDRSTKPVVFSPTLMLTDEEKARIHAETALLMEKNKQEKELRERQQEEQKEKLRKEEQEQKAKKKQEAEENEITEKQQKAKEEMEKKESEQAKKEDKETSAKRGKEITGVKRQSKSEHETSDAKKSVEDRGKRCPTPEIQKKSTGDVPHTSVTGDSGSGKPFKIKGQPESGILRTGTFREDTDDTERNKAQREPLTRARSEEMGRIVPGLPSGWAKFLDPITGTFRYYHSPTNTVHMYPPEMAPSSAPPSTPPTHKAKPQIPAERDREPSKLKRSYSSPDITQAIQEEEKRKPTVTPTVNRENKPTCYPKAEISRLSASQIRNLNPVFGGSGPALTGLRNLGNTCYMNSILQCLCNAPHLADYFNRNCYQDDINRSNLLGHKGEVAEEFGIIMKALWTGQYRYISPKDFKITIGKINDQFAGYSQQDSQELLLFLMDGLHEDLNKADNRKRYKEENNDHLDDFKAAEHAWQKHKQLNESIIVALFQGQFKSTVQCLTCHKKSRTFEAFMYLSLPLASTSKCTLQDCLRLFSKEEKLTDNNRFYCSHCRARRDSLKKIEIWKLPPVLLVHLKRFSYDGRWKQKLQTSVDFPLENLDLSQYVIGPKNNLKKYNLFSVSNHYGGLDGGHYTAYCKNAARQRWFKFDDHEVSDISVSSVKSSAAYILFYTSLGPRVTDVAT
UCHL1 block: human UCHL1 deubiquitinase inhibition; P09936; purified UCHL1, Ub-rhodamine cleavage fluorescence; inhibition, % at 20 µM; 47,000 tested, 0.2% active; AID 1645859
USP7 inh: inhibitors of human USP7 deubiquitinase. inhibition, % at 20 µM. 47,000 tested, 0.3% active. purified USP7, Ub-rhodamine cleavage fluorescence
USP10 inh: inhibitors of human USP10 deubiquitinase; purified USP10, Ub-rhodamine fluorescence, 60 min; Q14694; 47,000 tested, 1.1% active; inhibition, % at 20 µM; AID 1645856
Starred values were filed as active, the others as inactive. Shown are actives, neighbours in structure and some others; about 5% of the full set was active somewhere. Cut-off read from the data, not from the text of the source: active = inhibition above about 30%; inactive = the rest.

SMILES	USP8 block	UCHL1 block	USP7 inh	USP10 inh
O=S1(=O)CCN(Cc2cccnc2)c2c(Oc3ccccc3)nc(F)c(Cl)c21	21	5	-130	-1
O=c1cc(CNc2ccc(Br)cc2)nc2nc(-c3ccccc3)[nH]n12	45*	-65	-40	-8
Cc1ccc(-c2ncc(C(=O)Nc3ccc(F)cc3)c(-c3ccncc3)n2)cc1	48*	-15	-16	-8
Cc1cc(NC(=O)CSc2ncc(-c3cccc([N+](=O)[O-])c3)n2-c2cccc(Cl)c2)no1	55*	-2	12	64*
CCCn1nc(-n2cnnc2)c(NS(=O)(=O)c2ccc(C)cc2)c1C	0	-2	1	0
COc1ccc(CNC(=O)c2c(O)c3cccnc3n(-c3ccccc3)c2=O)cc1	84*	2	3	3
COc1cc(N2CC[C@@H]3[C@@H]2CCN3C(=O)Cc2ccccc2)ncn1	-119	2	2	1
Cc1ccc(NC(=O)c2c(-c3ccc(C)c(C)c3)c3c4n(c(-c5ccc(C)cc5)cn24)CCCC3)cc1	9	1	7	1
Nc1nn(-c2ccccc2)cc1-c1cccs1	36*	-4	-14	-7
Cn1ncc2c1CCCN(C(=O)c1cc(F)cc(F)c1)C2	-1	2	6	-1
CC(=O)NCCc1ccc(O)cc1	0	-2	1	2
Cc1cccc(C)c1NC(=O)CN1C(=O)C2CCCC2=Nc2ccccc21 (stereo unspecified)	7	2	4	21
COc1ccc(-n2nnc(C(=O)Nc3ccc(F)cc3)c2C)cc1	2	6	5	6
O=C(Oc1ccc(-n2cnnn2)cc1)c1ccccc1Br	45*	-1	-11	6
CCCCN1CC(C(=O)Nc2ccc(C(=O)Nc3ccc(C(N)=O)cc3)cc2)CC1=O (stereo unspecified)	2	2	7	41*
Cc1cccc(S(=O)(=O)N2C[C@H](c3nc(-c4ccncc4)no3)[C@@H](C)C2)c1	-53	0	3	0
N#Cc1cccc(CN2C[C@@H]3OCC(=O)N(c4ccccc4)[C@@H]3C2)c1	-9	2	-4	-1
CN1CCCC(OC(=O)c2cc(Cl)cc(Cl)c2)C1 (stereo unspecified)	32*	3	-6	4
O=C(Cn1c(=O)n(CC(=O)NC2CCCC2)c(=O)c2ccccc21)Nc1cc(Cl)ccc1Cl	32*	4	9	19
COc1cccc(-c2nc3cnccn3c2NCc2ccc3c(c2)OCO3)c1	-254	-1	-3	-2
COc1cccc(CN2CC(O)=C(c3nc4ccccc4s3)C2=N)c1	15	-3	0	-11
Cn1c(=O)c(C(=O)Nc2ccc(Br)cc2)nc2ccccc21	77*	26	-13	8
COC[C@H]1CCCN1C(=O)CC[C@H]1CNC(=O)[C@@H]2[C@@H](CCN2Cc2csnn2)N1C	31*	6	-5	3
COC(=O)C1(Cc2ccc(O)cc2)OC(=O)C(O)=C1c1ccc(O)cc1 (stereo unspecified)	-8	37*	-54	-10
O=C(Cn1ncc2c(N3CCCC3)ncnc21)NCc1ccc2c(c1)OCO2	-4	-1	-8	-2
SMILES	USP8 block	UCHL1 block	USP7 inh	USP10 inh
CCOc1ccc(CC(=O)Nc2ccc(-c3cn4cccnc4n3)cc2)cc1	40*	22	-24	14
COc1ccc(NS(=O)(=O)c2cccc(NC(=O)CC(=O)c3ccc([N+](=O)[O-])cc3)c2)cc1	12	4	15	46*
CC1=C(C(=O)c2ccc(Cl)cc2)C(c2ccc(C)cc2)NC(=O)N1 (stereo unspecified)	0	0	-26	6
COc1ccc(Cl)cc1NC(=O)Cn1c(=O)n(CCCC(=O)NCc2ccc(C)cc2)c(=O)c2sccc21	68*	4	18	69*
CN1CC(=O)N(C2CCCNC2)Cc2c1ncnc2N1CCC(CCO)CC1 (stereo unspecified)	-64	1	5	3
COc1cccc(NC(=O)CSc2nc(-c3ccccc3)nc3sc4c(c23)CC(C)(C)OC4)c1	6	-5	3	-6
CC1NC(=O)[C@@H]2C[C@@H](C(=O)N3CCNCC3)[C@H]1N2Cc1ccccc1 (stereo partly specified)	-95	-1	3	0
Cc1ccc2c(C)nc(Nc3ncc4c(n3)CC(c3ccco3)CC4=O)nc2c1 (stereo unspecified)	61*	9	12	10
Cc1ccc(-c2noc(Cn3c(=O)[nH]c4cc5c(cc4c3=O)OCO5)n2)cc1	55*	-1	2	9
Cc1c(Cl)cccc1S(=O)(=O)N1CCC2(CC1)CC2c1nc(-c2cccnc2)no1 (stereo unspecified)	20	6	10	8
